According to PubChem BioAssay (NCI):
The panel holds about 79,000 compounds, 15% with a hit somewhere; the sample as a whole holds those more often. Unmarked numbers belong to inactive results. The source made the active and inactive calls. Rule as the data show it: active = growth inhibition above about 70%; inactive = the rest.

assay: NCI Yeast Anticancer Drug Screen. Data for the sgs1 mgt1 strain (AID 161);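 also: 0% = growth of cultures given vehicle only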; details: S. cerevisiae sgs1 mgt1 strain, at 50.0 µM (retest, dose inferred, filed as 5.0), hits give high values
How it was run: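 Genetically altered yeast, compound exposure, growth inhibition relative to vehicle.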

Row | Compound | growth inhibition
1 | CCCCCC(C1SC(=S)NC1=O)C1SC(=S)NC1=O (configuration not stated) | 6%
2 | CC(C)C1=CC2=CC(=O)C3C(C)(C)CCCC3(C)C2=C(O)C1=O (configuration not stated) | 94% (active)
3 | CCOC(=O)C[n+]1c(C)sc2ccccc21 | 54%
4 | OCc1c(-c2cccc3ccccc23)sc(-c2cccc3ccccc23)c1CO | 56%
5 | CC1=C(C#N)C(=O)OC1(C)C(CC(=O)c1ccccc1)c1ccccc1 (configuration not stated) | 16%
6 | O=c1oc2c3ccc4ccccc4c3n(CCCN3CCCCC3)c2c2ccccc12 | 35%
7 | Cc1cc(NC(=S)SCc2ccc(F)cc2)ccc1Br | 100% (active)
8 | Cc1ccc(C2C(O)=C(c3ccccc3)Sc3ccc(C)cc32)cc1 (configuration not stated) | 74% (active)
9 | COC(=O)/C=C1/OC(c2ccccc2)=CC1=O | 22%
10 | COc1ccccc1NC(=O)CC(=O)N1N=C(c2ccccc2)C(N=Nc2ccc(Cl)cc2)C1=O (configuration not stated) | 25%
11 | CC(=O)NC1=C(Nc2ccc(-c3ccc(NC4=C(NC(C)=O)C(=O)c5ccccc5C4=O)cc3)cc2)C(=O)c2ccccc2C1=O | 99% (active)
12 | CCCCCCC(O)CCOC(C)=O (configuration not stated) | -3%
13 | CCn1nc(-c2ccccc2)c2c1N(C)c1ccccc1-n1c(-c3ccccc3)nnc1-2 | 45%
14 | CC1(CCC(=O)O)c2ccc3ccccc3c2Oc2c1ccc1ccccc21 | 94% (active)
15 | CCN1/C(=C\c2cc(C)nc(-c3ccccc3)[n+]2C)C=Cc2ccccc21 | 99% (active)
16 | Cc1ccccc1N1C(=O)c2ccccc2C1=O | 7%
17 | O=C(Oc1ccccc1)C1CCCCC1C(=O)Oc1ccccc1 (configuration not stated) | 5%
